“And” between values parts separate entries of the source, which are not always exact repeats. Identical values can stand only once. Inconclusive results are not listed. Where a structure was tested more than once in an assay, its records may differ in their call. The source made the active and inactive calls. Calls come from the whole dose curve; as a rule, active = well fitted cell-killing curve with a large enough effect; inconclusive = small, poorly fitted or top-dose-only effect; inactive = flat fitted curve, though single readings scatter. Non-standard residues stand in square brackets, D forms with d. Residues, ends and D or L forms follow the SMILES beside them. Peptide text beside a SMILES is read from it. *: point of attachment. Sta = CC(C)C[C@H](N)[C@@H](O)CC(=O)O; Isovaleryl = CC(C)CC(=O)*
Assay: qHTS of pediatric cancer cell lines to identify multiple opportunities for drug repurposing: Primary screen for BT-37 cells (AID 1347094)
Conditions: BT-37 viability, CellTiter-Glo luminescence, 48 h; series mostly up to 57.3 µM; activity change, negative = cytotoxic: at the top concentration
Source text: Drug repurposing or repositioning has been offered as a strategy for drug development in oncology programs. This approach has special potential for childhood cancers and other rare or orphan diseases, where the expected return on new drug development has been a disincentive to pharmaceuticals. […] In this project we exploit the poly-pharmacology of drugs to discover new indications via phenotypic screening of a panel of 19 well-characterized cell lines derived from solid tumors seen in children and adolescents. The goal is to identify approved drugs with previously unrecognized anticancer properties that has the potential to reveal new mechanisms and biological processes involved in carcinogenesis or drug resistance. We employed a titration-based paradigm (quantitative high-throughput screening or qHTS), where all compounds were tested at multiple concentrations for their effect on cell viability. Concentration-response curves (CRCs) were derived directly from the primary screen, and both potency and efficacy values were used to identify compounds with robust bioactivity profiles. We screened the NIH Chemical Genomics Center (NCGC) Pharmaceutical Collection (NPC) and Mechanism Interrogation Plate (MIPE) small molecule collections of approved and investigational compounds against these cell lines; and measured metabolically active cells after 48 hours of compound treatment as a proxy for cell viability. […] Assay Submitter: Nathalia J. Martinez, National Center for Advancing Translational Sciences, National Institutes of Health, Rockville, MD, USA; email: natalia.martinez@nih.gov Shen, M et al. Quantitative high-throughput phenotypic screening of pediatric cancer cell lines identifies multiple opportunities for drug repurposing. Oncotarget 2017 Dec 19;9(4):4758-4772. PMID 29435139.
The cells were obtained from University of North Carolina (UNC), Pediatric Preclinical Testing Program (PPT), and Coriell Institute (CI). qHTS cell viability assay: Cells were assayed in growth media at a density of 500-1,000 cells/well. Five microliters of cells were dispensed into 1,536-well, white, solid-bottom, TC-treated plates (Greiner Bio One) using a multidrop dispenser and incubated at 37 degrees C, 5% CO2, under a humidified atmosphere for 5 hours. Twenty-three nanoliters of compounds and controls (neutral control DMSO or positive control bortezomib at final concentration of 2.3 µM) were subsequently transferred by Kalypsys pintool. For primary screens, the MIPE collection was tested at 11-point dilutions (final concentrations range from 0.78 nM to 46 µM) and the NPC collection at 8-point dilutions (final concentrations range from 0.59 nM to 46 µM). Compounds tested in follow-up screens were assayed at 11-point dilutions. Cells were incubated for 48 hours, followed by addition of 3 µL of CellTiter-Glo (Promega). After a 15 min incubation at room temperature, samples were analyzed for luminescence intensity using a ViewLux High-throughput CCD imager equipped with clear filters.
Potency is the fitted concentration of half-maximal effect.

Row | SMILES | Potency | activity change, negative = cytotoxic
1 | CC[C@]1(O)C[C@H]2CN(CCc3c([nH]c4ccccc34)[C@@](C(=O)OC)(c3cc4c(cc3OC)N(C=O)[C@H]3[C@@](O)(C(=O)OC)[C@H](OC(C)=O)[C@]5(CC)C=CCN6CC[C@]43[C@@H]65)C2)C1 | 21.7 nM (active) and 17.4 nM (active) | –
2 | CCOC(=O)C(C)Oc1cccc2c(=O)n(CC(=O)Nc3ccc4c(c3)OCCO4)ccc12 (stereo not given) | – | 4.89% (inactive)
3 | CC(C)c1ccc2oc3nc(N)c(C(=O)O)cc3c(=O)c2c1 | inactive | –
4 | N=C(N)c1ccc2cc(OC(=O)c3ccc(N=C(N)N)cc3)ccc2c1 | inactive | –
5 | O=C1c2c(O)cc(O)cc2OC(c2ccc(O)c(O)c2)C1O (stereo not given) | – | -1.19% (inactive)
6 | COC(=O)C1=C(C)NC(C)=C(C(=O)OCCCN2CCC(c3ccccc3)(c3ccccc3)CC2)C1c1cccc([N+](=O)[O-])c1 (stereo not given) | – | 5.9% (inactive)
7 | O=C(NCCO[N+](=O)[O-])c1cccnc1 | inactive | –
8 | COCCCOc1ccnc(CS(=O)c2nc3ccccc3[nH]2)c1C (stereo not given) | inactive | –
9 | O=c1oc2cc(O)ccc2s1 | – | -6.76% (inactive)
10 | Cc1ccc(NC(=O)c2ccc(CN3CCN(C)CC3)cc2)cc1Nc1nccc(-c2cccnc2)n1 | – | -7.68% (inactive)
11 | O=C1NC(=O)C(c2ccccc2[N+](=O)[O-])=C1Nc1ccc(O)c(Cl)c1 | – | 1.96% (inactive)
12 | CCOC(=O)C1=C[C@@H](OC(CC)CC)[C@H](NC(C)=O)[C@@H](N)C1 | – | 16.1% (inactive)
13 | C[C@]12CCC(=O)C=C1CC[C@@H]1[C@H]2[C@@H](O)C[C@@]2(C)[C@H]1CC[C@]2(O)C(=O)CO | – | 28.4% (inactive)
14 | O=C1c2ccccc2-c2n[nH]c3cccc1c23 | 3.43 µM (active) | –
15 | COc1cc2c(cc1OC)C1CC(=O)C(CC(C)C)CN1CC2 (stereo not given) | – | 7.9% (inactive)
16 | C[C@@H](N)C1CCC(C(=O)Nc2ccncc2)CC1 (stereo not given in full) | – | 21.8% (inactive)
17 | CC1Cc2ccccc2N1NC(=O)c1ccc(Cl)c(S(N)(=O)=O)c1 (stereo not given) | inactive | –
18 | CCc1nc(N)nc(N)c1-c1ccc(Cl)cc1 | 6.92 µM (active) | –
19 | CC(C)c1ccc2c(c1)c(SC(C)(C)C)c(CC(C)(C)C(=O)O)n2Cc1ccc(Cl)cc1 | 27.3 µM (active) | –
20 | C[C@H](Cn1cnc2c(N)ncnc21)OCP(=O)(O)O | – | 16.4% (inactive)

Row | SMILES | Potency | activity change, negative = cytotoxic
21 | COC(=O)[C@H](Cc1ccccc1)NC(=O)[C@@H](N)CC(=O)O (H-Asp-Phe-OMe) | inactive | –
22 | CC(C)CC(=O)N[C@H](C(=O)N[C@H](C(=O)N[C@@H](CC(C)C)[C@@H](O)CC(=O)N[C@@H](C)C(=O)N[C@@H](CC(C)C)[C@@H](O)CC(=O)O)C(C)C)C(C)C (Isovaleryl-VV[Sta]A[Sta]-OH) | – | 10.9% (inactive)
23 | CCCc1cc(=O)[nH]c(=S)[nH]1 | – | 6.65% (inactive)
24 | CC(C)(S)[C@@H](N)C(=O)O | – | 18.6% (inactive)
25 | O=C(O)c1cc(=O)c2c(OCC(O)COc3cccc4oc(C(=O)O)cc(=O)c34)cccc2o1 | inactive | –
26 | CC1(C)CCC(C)(C)c2cc(NC(=O)c3ccc(C(=O)O)cc3)ccc21 | inactive | –
27 | NNc1nncc2ccccc12 | inactive | –
28 | NC(=O)Cc1cccc(C(=O)c2ccccc2)c1N | inactive | –
29 | C[Se]CCC(N)C(=O)O (stereo not given) | – | -10.4% [at 116 µM] (inactive)
30 | CS(=O)(=O)OCCCCOS(C)(=O)=O | inactive | –
31 | O=Nc1c(-c2c(O)[nH]c3cc(Br)ccc23)[nH]c2ccccc12 | 19.3 µM (active) | –
32 | Cc1ncc([N+](=O)[O-])n1CC(C)O (stereo not given) | inactive | –
33 | C[C@@H](c1ncncc1F)[C@](O)(Cn1cncn1)c1ccc(F)cc1F | – | 2.12% (inactive)
34 | CCC[C@@H]1C[C@@H](C(=O)N[C@@H]([C@H]2O[C@H](SC)[C@H](O)[C@@H](O)[C@H]2O)[C@@H](C)O)N(C)C1 | inactive | –
35 | CC1(C)C(=O)N(CCN2CCC(C(=O)c3ccc(F)cc3)CC2)c2ccccc21 | – | -9.12% (inactive)
36 | Nc1nc(Cl)nc2c1ncn2[C@H]1C[C@H](O)[C@@H](CO)O1 | 0.273 µM (active) | –
37 | Cc1nc2n(c(=O)c1CCN1CCC(c3noc4cc(F)ccc34)CC1)CCCC2 | inactive | –
38 | CCN(CCO)CCCC(C)Nc1ccnc2cc(Cl)ccc12 (stereo not given) | 3.85 µM (active) | 5.71% [at 6.03 µM] (inactive)
39 | Cc1cc2cc3c(C)cc(=O)oc3c(C)c2o1 | – | 1.29% (inactive)
